# In PubChem BioAssay AID463173 (ICCB-Longwood Screening Facility, Harvard Medical School, 2010):
# The campaign covered roughly 52,000 compounds. About 4,300 (8.3%) were called active. This is one part of a sample in which actives are shown more often than they occur. Unmarked numbers belong to inactive results. No stated cut-off is given here; in the data, active means survival mostly below about 52% (no sharp cut-off); inactive means mostly above about 56%.
# System: DeltatarO mutant
# Assay: S. aureus survival, RN4220 and DeltatarO strains – OD600, teichoic acid synthesis inhibitors, primary screen (AID 463173)
# Details: S. aureus RN4220 wild type/DeltatarO growth, OD600, 18 h, stronger effect = lower value, screened at 18.75 µg/mL (by protocol)
row,SMILES,survival
1,O=C(CNS(=O)(=O)c1ccc(Br)s1)N1CCN(c2ccccc2F)CC1,36% (active)
2,CCc1nnc(NC(=O)C(=O)c2cc(C)n(-c3ccccc3)c2C)s1,77%
3,O=C(OCc1cc(=O)n2nc(-c3cccs3)sc2n1)c1ccccc1Br,75%
4,Cc1cccc(-c2nc(C)c(CCNC(=O)C(=O)Nc3ccccc3C#N)s2)c1,85%
5,COc1ccc(-c2cc(C(F)(F)F)nc(SCC(=O)N3CCCCC3)n2)cc1OC,71%
6,O=C(c1ccccc1)N1CCC(O)(c2cccnc2)CC1,70%
7,Cc1ccc(S(=O)(=O)Nc2ccc(-c3ccc(N4CCCCCC4)nn3)cc2)c(C)c1,70%
8,CS(=O)(=O)Nc1ccc(-c2nc3ccccc3s2)cc1,48%
9,Cc1ccc(Cl)cc1NC(=O)CN1C(=O)CSc2ccc(S(=O)(=O)N3CCCC3)cc21,97%
10,Cc1cccc(Cn2cccc2CNS(=O)(=O)c2ccc(Br)cc2)c1,76%
11,CCc1ccc(NC(=O)C2CCCN2S(=O)(=O)c2ccc3nc(-c4ccccc4)[nH]c3c2)cc1 (stereo not given),82%
12,COc1ccc(OCC(=O)OCc2cc(=O)n3nc(C4CC4)sc3n2)cc1,61%
13,Cc1ccc2nc(/C(C#N)=C/c3cccc(Br)c3)[nH]c2c1,3% (active)
14,O=C(NCCn1cc(SCc2ccccc2Cl)c2ccccc21)c1cccs1,57%
15,CCCN1CCN(CCCNC(=O)c2ccc3c(c2)sc2nc(-c4ccc(C)cc4)cn23)CC1,18% (active)
16,CCCCOc1ccc(C2C(C(=O)Nc3ccccc3OC)=C(C)Nc3nnnn32)cc1OC (stereo not given),85%
17,COC(=O)c1c(NC(=O)COc2ccc(Cl)cc2)sc(C)c1C,67%
18,O=C(c1ccco1)n1nc(-c2ccccc2)nc1NCc1ccc(F)cc1,65%
19,COc1cccc(NC(=O)Cn2c(=O)n(-c3cccc(OC)c3)c(=O)c3sc4ccccc4c32)c1,65%
20,Cc1cc(C)n(-c2nc3ccccc3nc2Nc2cccc(C(=O)NCCc3ccccc3)c2)n1,93%
21,COc1ccc(CCNC(=O)c2cc(-c3ccc(Cl)cc3)on2)cc1OC,64%
22,CC(C)(C)OC(=O)N1CCC(c2c(C(=O)NCc3cccs3)cnn2-c2cccc(F)c2)CC1,-5% (active)

row,SMILES,survival
1,CC(C)(SC1CC(=O)N(c2ccccc2)C1=O)C(N)C(=O)O (stereo not given),98%
2,Cc1cccc(CN2CCC(CNC(=O)Cn3ncc4c([nH]c5ccc(C)cc54)c3=O)CC2)c1,120%
3,Cc1ccc(C(=O)c2oc3ccccc3c2NC(=O)c2cc(=O)c3ccccc3o2)cc1,57%
4,Cc1nc(-n2nc(C)c(CCC(C)C)c2C)sc1C(=O)Nc1cccc(Cl)c1,122%
5,O=C(CSc1oc(-c2ccc(F)cc2)nc1S(=O)(=O)c1ccc(Cl)cc1)c1ccccc1,45% (active)
6,COc1cccc(N2C(=O)N(CC(=O)NCc3cccc(OC)c3OC)c3ccccc3S2(=O)=O)c1,95%
7,CC1=Nc2cc(C(=O)N3CCCCC3)ccc2Sc2ccc(C)cc21,48%
8,COCCNC(=O)CSc1c2c(nc3cc(Cl)ccc13)CCCC2,71%
9,O=C(COc1ccccc1)Nc1nnc(S(=O)(=O)Nc2ccccc2)s1,79%
10,COc1ccc(C(=O)Nc2nnc(S(=O)(=O)N(C)c3ccc(Cl)cc3)s2)cc1OC,83%
11,CCCC(=O)N1CCCC(c2nc(-c3ccc(C(C)C)cc3)no2)C1 (stereo not given),103%
12,CCCCc1ccc(-n2nc3ccc(NC(=O)c4cc5ccccc5o4)cc3n2)cc1,72%
13,COc1ccc(Br)cc1CNC(=O)CCC(=O)N1CCSc2ccccc21,41% (active)
14,Cc1ccc(NC(=O)Cn2c(=O)n(Cc3nc(-c4ccccc4)no3)c(=O)c3cc4c(cc32)OCO4)c(C)c1,62%
15,COc1ccc(CNC(=O)c2cc3c(-c4ccccc4F)nn(C)c3s2)cc1,61%
16,CCOc1ccccc1N1CC(c2nc3ccccc3n2CCCOc2ccccc2OC)CC1=O (stereo not given),76%
17,CCC(C(=O)Nc1cc(OC)cc(OC)c1)n1nc(-c2ccc(C)c(C)c2)ccc1=O (stereo not given),75%
18,Cc1cc2oc(C(=O)N(Cc3ccc(N(C)C)cc3)Cc3ccco3)c(C)c2cc1Cl,84%
19,COC(=O)c1c(NC(=O)CCCOc2cccc(C)c2)sc2c1CCC(C)C2 (stereo not given),10% (active)
20,COc1cc(NC(=O)CN(C)S(=O)(=O)c2ccc3c(c2)CCCC(=O)N3)cc(OC)c1OC,70%
21,COc1cccc(CNC(=O)Cn2c(=O)ccc3cc(S(=O)(=O)N4CCC(C)CC4)ccc32)c1,99%
22,Cc1c(C(=O)N(Cc2cccc(Cl)c2)Cc2ccco2)oc2ccccc12,40% (active)

row,SMILES,survival
1,CC(C(=O)Nc1cccc(N)c1)n1nnc2ccccc21 (stereo not given),65%
2,CCc1c(C)c2ccc3c(c2oc1=O)CN(Cc1ccccc1)CO3,99%
3,CCCCNc1nc2c(c(=O)n(C)c(=O)n2C)n1CC(O)COc1ccccc1C (stereo not given),42% (active)
4,Cc1cc2nnc(SCc3ccc(F)cc3)n2c2ccccc12,-1% (active)
5,Cc1ccc(C)c(NC(=O)C2CCN(S(=O)(=O)c3c(C)noc3/C=C/c3cccs3)CC2)c1,63%
6,Cc1cccc(NC(=O)CSc2nc(-c3cccs3)nc3cc(=O)[nH]n23)c1,87%
7,COc1ccc(OCC(=O)Nc2ccc(O)c(-c3nc4ccccc4s3)c2)cc1,43% (active)
8,Clc1ccccc1Nc1ncnc2c1nc1n2CCCCC1,8% (active)
9,CCOC(=O)c1cc(C(=O)OCC)c(=S)[nH]c1O,98%
10,CCC(C)(C)n1nnnc1CN(Cc1ccc(Cl)cc1)CC1CCCO1 (stereo not given),76%
11,O=c1[nH]c2ccc(S(=O)(=O)Nc3cc(Cl)ccc3O)cc2o1,86%
12,COc1ccccc1OCc1nnc(SCC(=O)N(C)C)o1,52%
13,COc1ccc(OC)c(CNc2ncnc3onc(-c4ccc(Cl)cc4)c23)c1,53%
14,Cc1cc(Nc2cccc(Cl)c2)nc2ccc(NC(=O)Cc3ccc(Cl)cc3)cc12,105%
15,COc1c(C)cc(S(=O)(=O)NCCc2c(C)[nH]c3ccccc23)c(C)c1C,59% (active)
16,Cc1ccc(-c2nc3sc(CCNS(=O)(=O)c4cc(F)ccc4F)c(C)n3n2)cc1,-2% (active)
17,Cc1ccc(C(=O)Nc2ccccc2)cc1S(=O)(=O)Nc1ccc(Br)cc1,6% (active)
18,CC(=O)c1ccc(NC(=O)C2CCN(S(=O)(=O)c3ccc4[nH]c5c(c4c3)CCCCC5)CC2)cc1,94%
19,O=C(NCCCc1nc2ccccc2n1Cc1cccc(Cl)c1)c1ccco1,46% (active)
20,O=C(c1ccc2c(c1)N(Cc1cccc(F)c1)C(=O)c1ccccc1S2)N1CCCC1,88%
21,CCOc1ccc(NC(=O)N(C)CCc2c(C)nn(C)c2C)cc1,74%
22,CCOC(=O)c1sc(NC(=O)C(C)Sc2nc(-c3ccccc3)cc(C(F)(F)F)n2)c(C(=O)OC)c1C (stereo not given),159%

row,SMILES,survival
1,O=C1C(c2nc3ccccc3[nH]2)=C(O)c2ccccc21,74%
2,CCOc1ccc(NC(=O)CCS(=O)(=O)c2cc3c4c(c2)CCN4C(=O)CC3)cc1,74%
3,COc1ccc(C2Nc3ccccc3-n3c(-c4ccccc4)c4c(=O)n(C)c(=O)n(C)c4c32)cc1 (stereo not given),79%
4,CCC(C)NC(=O)c1cccc(NC(=O)c2nsc3ccccc23)c1 (stereo not given),74%
5,COc1ccc(Nc2cc(C)c3ccccc3n2)cc1,96%
6,Cc1cc(O)c(C(c2ccccc2)N2CCN(c3ccc(F)cc3)CC2)c(=O)n1Cc1ccco1 (stereo not given),67%
7,CCc1ccc(CNC(=O)C2COc3ccccc3C2)cc1 (stereo not given),81%
8,COc1ccccc1Cn1cc(C(=O)c2ccc(C)cc2)c(=O)c2cc(C)ccc21,112%
9,O=C1OC2(CCCC2)OC(=O)C1=CNc1ccccc1,96%
10,Cn1c(=O)c2c(nc(SCC(=O)Nc3ccccc3F)n2Cc2ccc(Cl)cc2)n(C)c1=O,80%
11,Cc1ccc(Cl)cc1N1CCN(C(=O)C2CCCN(S(=O)(=O)c3ccc(Br)s3)C2)CC1 (stereo not given),113%
12,O=C(Cn1cc(SCc2ccc(C(F)(F)F)cc2)c2ccccc21)N1CCCC1,55%
13,Cc1ccc(S(=O)(=O)N(CCO)Cc2ccccc2)cc1,87%
14,CCOc1cccc(C2c3[nH]c4ccccc4c3CCN2C(=O)CSc2ccccc2)c1 (stereo not given),71%
15,COc1ccc2c(c1)CC(C(=O)Nc1ccc(Br)c(C)c1)CO2 (stereo not given),70%
16,COc1ccc(NC(=O)c2cc3c(s2)-c2c(C)cccc2OC3)c(OC)c1,51% (active)
17,CC(NC(=O)c1ccccc1)c1nc2ccccc2n1Cc1ccc(Cl)cc1 (stereo not given),83%
18,CCC(C(=O)Nc1cc(C)ccc1OC)n1nnc(C(=O)OC)c1C(=O)OC (stereo not given),94%
19,CCOC(=O)c1cc(S(=O)(=O)N2CCN(c3cccc(C)c3C)CC2)[nH]n1,81%
